From PubChem BioAssay (Tox21)
Results filed as inconclusive are left out. Unmarked numbers belong to inactive results. Active and inactive are the calls of the source. Calls follow the shape of the dose curve; as a rule, active = well fitted activation curve with a large enough effect in the repeat runs; inconclusive = weak or mixed curves; inactive = flat fitted curve, though single readings scatter. Where a SMILES comes first, the peptide text is derived from it. [ ]: non-standard residue; d: D form. pGlu = O=C1CC[C@@H](C(=O)O)N1

experiment: A CellTox Green Cytotoxicity Assay to monitor cytotoxicity in HEK293 cells - 32 hour (AID 1224881); settings: CellTox Green fluorescence; series mostly up to 76.8 µM; also: nearly all actives have a fitted effect of over 40% in size
From the text: National Center for Advancing Translational Sciences [NCATS]
NIH Chemical Genomics Center [NCGC]
U.S. Environmental Protection Agency [EPA]
National Institutes of Environmental Health Sciences [NIEHS]
National Toxicology Program [NTP]
Cell-based models are critical for drug discovery. Determining the natural cytotoxic effects resulting from test compounds is an essential research activity. A CellTox Green Cytotoxicity Assay to monitor cytotoxicity in real time of continues cell culture during 40 hours of the compound treatment was used to screen Tox21 10K library compounds in Hek293 cells. CellTox Green Cytotoxicity Assay is a nonlytic, homogeneous, biofluorescent method to measure cytotoxicity in cell culture after experimental manipulation. The assay system uses a proprietary asymmetric cyanine dye that is excluded from viable cells but preferentially stains the dead cell's DNA. […] Viable cells produce no appreciable increases in fluorescence. Therefore, the fluorescence signal produced by the binding interaction with dead cell DNA is proportional to cytotoxicity.
The mixture of Hek293 cell suspension and reagents were dispensed at 600cells/6 ul/well in 1536-well tissue culture treated black solid bottom plates using a Multidrop dispenser. After the assay plates were incubated at a 37 C/5% CO2 incubator for 5 hours, 23 nL of compounds dissolved in DMSO, positive and negative controls was transferred to the assay plate by a pintool work station. The plates were incubated at 37 C for 40 hours. The fluorescence intensity were measured at 0h, 8h, 16h, 24h, 32h and 40h time points using ViewLux plate reader during compound treatment.
% is scaled to controls: 0 for no effect and ±100 for the full control effect.

Question: For `O=C1c2ccccc2C(=O)c2cc(O)ccc21`, which outcome is on record?
Answer: Its outcome is “inactive”.

Question: For `c1ccc2sc(SN3CCOCC3)nc2c1`, which outcome is on record?
Answer: The outcome was “inactive”.

Question: For `O=C(CO)[C@@H](O)[C@H](O)[C@@H](O)CO`, which outcome is on record?
Answer: Its outcome is “inactive”.

Question: Which cytotoxicity increase does the source give for `CN1CCN(c2cc3c(nn2)Oc2ccccc2N3C)CC1` here?
Answer: Its cytotoxicity increase is -14.8% [at 15.8 µM].

Question: With `NC(=O)NC1N=C([O][Al])NC1=O` (stereo not given) as the compound, how does the outcome read?
Answer: The outcome was “inactive”.

Question: Which outcome does the source give for `O=C(O)CNC(=O)c1ccccc1` here?
Answer: The outcome was “inactive”.

Question: Which outcome does the source give for `O=C(O)c1cn(C2CC2)c2cc(N3CCNCC3)c(F)cc2c1=O` here?
Answer: Its outcome is “inactive”.

Question: With `CCCC(=O)O[C@]1(C(=O)CC)CC[C@H]2[C@@H]3CCC4=CC(=O)CC[C@]4(C)[C@H]3[C@@H](O)C[C@@]21C` as the compound, how does the outcome read?
Answer: The outcome was “inactive”.

Question: For `CCNC(=O)[C@@H]1CCCN1C(=O)[C@H](CCCN=C(N)N)NC(=O)[C@H](CC(C)C)NC(=O)CNC(=O)[C@H](Cc1ccc(O)cc1)NC(=O)[C@H](CO)NC(=O)[C@H](Cc1c[nH]c2ccccc12)NC(=O)[C@H](Cc1cnc[nH]1)NC(=O)[C@@H]1CCC(=O)N1` ([pGlu]HWSYGLRP-NHEt), which outcome is on record?
Answer: Its outcome is “inactive”.

Question: For `CC1=C(C/C=C(\C)CCC[C@H](C)CCC[C@H](C)CCCC(C)C)C(=O)c2ccccc2C1=O`, which outcome is on record?
Answer: The outcome was “inactive”.

Question: Which outcome does the source give for `CCN[C@H]1C[C@H](C)S(=O)(=O)c2sc(S(N)(=O)=O)cc21` here?
Answer: The outcome was “inactive”.

Question: Which outcome does the source give for `CCCOC(=O)CC` here?
Answer: The outcome was “inactive”.

Question: Which outcome does the source give for `CC(=O)O[C@@]12CO[C@@H]1C[C@H](O)[C@@]1(C)C(=O)[C@H](O)C3=C(C)[C@@H](OC(=O)[C@H](O)[C@@H](NC(=O)OC(C)(C)C)c4ccccc4)C[C@@](O)([C@@H](OC(=O)c4ccccc4)[C@H]21)C3(C)C` here?
Answer: Its outcome is “inactive”.

Question: With `CC(=O)c1ccccc1[N+](=O)[O-]` as the compound, how does the outcome read?
Answer: The outcome was “inactive”.

Question: For `CCN(C=O)CC`, which outcome is on record?
Answer: Its outcome is “inactive”.

Question: Which outcome does the source give for `C[C@H]1[C@H](NC(=O)/C(=N/OC(C)(C)C(=O)O)c2csc(N)n2)C(=O)N1S(=O)(=O)O` (stereo in doubt) here?
Answer: Its outcome is “inactive”.

Question: Which outcome does the source give for `CNCCO` here?
Answer: The outcome was “inactive”.

Question: Which outcome does the source give for `CCCCCCCCCC[N+](C)(C)[O-]` here?
Answer: Its outcome is “inactive”.

Question: Which outcome does the source give for `CCN1CCOCC1` here?
Answer: Its outcome is “inactive”.

Question: With `Cc1coc2ccccc2c1=O` as the compound, how does the outcome read?
Answer: The outcome was “inactive”.

Question: Which outcome does the source give for `CC(C)(C#N)Nc1nc(Cl)nc(NC2CC2)n1` here?
Answer: The outcome was “inactive”.

Question: Which outcome does the source give for `CCO[Si](OCC)(OCC)c1ccccc1` here?
Answer: The outcome was “inactive”.

Question: Which outcome does the source give for `CCCCCCCC1CCCC1=O` (stereo not given) here?
Answer: The outcome was “inactive”.

Question: For `CC(C)[C@H]1CC[C@@H](C)CC1=O`, which outcome is on record?
Answer: The outcome was “inactive”.

Question: Which outcome does the source give for `CC(C)(C)c1ccc(-c2ccc(C(C)(C)C)cc2)cc1` here?
Answer: Its outcome is “inactive”.

Question: Which outcome does the source give for `CC(=O)NC(=O)c1ccccc1O` here?
Answer: The outcome was “inactive”.

Question: Which outcome does the source give for `Cc1ccc(-c2ncc(Cl)cc2-c2ccc(S(C)(=O)=O)cc2)cn1` here?
Answer: Its outcome is “inactive”.

Question: Which outcome does the source give for `C[N+]1(C)[C@@H]2CC(OC(=O)[C@H](CO)c3ccccc3)C[C@H]1[C@@H]1O[C@@H]12` (stereo not given in full) here?
Answer: The outcome was “inactive”.

Question: For `CC1=NN(c2cc(S(=O)(=O)O)ccc2Cl)C(=O)C1N=Nc1ccccc1` (stereo not given), which outcome is on record?
Answer: The outcome was “inactive”.

Question: For `C[C@H]1C[C@H]2[C@@H]3CCC4=CC(=O)C=C[C@]4(C)[C@H]3C(=O)C[C@]2(C)[C@@]1(O)C(=O)CO`, which outcome is on record?
Answer: Its outcome is “inactive”.

Question: Which outcome does the source give for `CC(C)(C)C(=O)c1ccccc1` here?
Answer: Its outcome is “inactive”.

Question: With `CCOCC(C)O` (stereo not given) as the compound, how does the outcome read?
Answer: Its outcome is “inactive”.

Question: For `CC1=NS(=O)(=O)c2cc(Cl)ccc2N1`, which outcome is on record?
Answer: The outcome was “inactive”.

Question: With `COC(=O)C1=C(C)NC(C)=C(C(=O)OC(C)C)C1c1cccc2nonc12` (stereo not given) as the compound, how does the outcome read?
Answer: The outcome was “inactive”.

Question: For `O=C(O)CC(C(=O)O)S(=O)(=O)O` (stereo not given), which outcome is on record?
Answer: Its outcome is “inactive”.

Question: For `CC1(C)[C@@H]2CC[C@@]1(C)[C@H](O)C2`, which outcome is on record?
Answer: The outcome was “inactive”.

Question: For `CNC(=O)Nc1ccc(Cl)c(Cl)c1`, which outcome is on record?
Answer: Its outcome is “inactive”.

Question: Which outcome does the source give for `COc1ccccc1OCC1CNC(=O)O1` (stereo not given) here?
Answer: The outcome was “inactive”.

Question: With `O=C(O)CNC(=O)c1ccc(CO)o1` as the compound, how does the outcome read?
Answer: Its outcome is “inactive”.

Question: Which outcome does the source give for `CC[N+](C)(CC)CCOC(=O)C1c2ccccc2Oc2ccccc21` here?
Answer: Its outcome is “inactive”.
